Screening data as filed in PubChem BioAssay.
D2 antagonist = HTS Assay for Allosteric Antagonists of the Human D2 Dopamine Receptor: Primary Screen for Antagonists. D(2) dopamine receptor (Homo sapiens), P14416. HEK293 TREx D2 cells, calcium flux, dopamine EC80. inhibition, % at 10 µM. 340,000 compounds, 2% hits. AID 485344, 2010; in the data active means inhibition above about 30%; inactive means below that, where a call was filed
Target sequence (P14416 whole entry, looked up): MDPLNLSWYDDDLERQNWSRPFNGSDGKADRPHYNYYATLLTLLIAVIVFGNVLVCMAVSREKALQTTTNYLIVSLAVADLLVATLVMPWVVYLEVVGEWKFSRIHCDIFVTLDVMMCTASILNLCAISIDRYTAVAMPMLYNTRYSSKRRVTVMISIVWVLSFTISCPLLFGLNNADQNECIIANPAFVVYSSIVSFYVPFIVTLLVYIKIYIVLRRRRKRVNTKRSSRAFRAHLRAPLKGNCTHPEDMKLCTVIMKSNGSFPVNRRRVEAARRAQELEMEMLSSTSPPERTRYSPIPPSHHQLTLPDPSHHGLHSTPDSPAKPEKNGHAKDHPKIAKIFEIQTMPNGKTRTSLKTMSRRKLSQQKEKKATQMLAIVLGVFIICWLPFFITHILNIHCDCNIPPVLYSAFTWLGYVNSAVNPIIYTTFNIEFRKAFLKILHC
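Dopamine at EC80 is the agonist stimulus; test compounds precede it by 180 s. Calcium flux read kinetically in a force-coupled, inducible HEK293 T-REx D2 cell line.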
D2 PAM-1 = Beta-Arrestin HTS for Positive Allosteric Modulators of the Human D2 Dopamine Receptor: Potentiators; DiscoveRx D2 beta-arrestin cells, luminescence, 90 min; 100% = 57 uM dopamine signal; potentiation, % (test concentration not listed); 360,000 compounds, 0.23% hits; AID 624464, 2012; in the data active means potentiation above about 50%; inconclusive means mostly about 30% to 49%
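PathHunter beta-arrestin assay in DiscoveRx D2 cells. Compounds were added with an EC20 of dopamine (50 nM final) for 90 min at 37 deg C. Luminescence was read 1 h after detection reagent, with 57 uM dopamine as the EC100 control.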
D2 ag-1 = Beta-Arrestin HTS for Positive Allosteric Modulators of the Human D2 Dopamine Receptor: Agonists | DiscoveRx PathHunter D2 beta-arrestin, luminescence, 90 min; 100% = 57 uM dopamine signal | activation, % (no concentration beside the values) | 360,000 compounds, 0.084% hits | AID 624465, 2012; in the data active means activation above about 40%; inconclusive means between about 15% and that limit
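DiscoveRx PathHunter D2 beta-arrestin cells (2,100/well) attached overnight, then compound-stimulated 90 min at 37 C in HBSS/10 mM HEPES/0.1% Tween-20 buffer; beta-galactosidase complementation read by luminescence after 1 h at ambient temperature. Dopamine 57 uM final (EC100) as control.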
D2 PAM-2 = HTS Assay for Positive Allosteric Modulators of the Human D2 Dopamine Receptor: Primary Screen for Potentiators | D(2) dopamine receptor (Homo sapiens), P14416 | HEK293 T-REx D2, calcium flux, EC20 dopamine potentiation | potentiation, % at 10 µM | 340,000 compounds, 0.34% hits | AID 485347, 2010;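 active means potentiation over 3 SD above the plate norm, cut at about 30% in these data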
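Calcium flux readout, no-wash dye, 1 read/s. Inducible HEK293 Trex D2 line, overnight 30 C. Compound alone 180 s (agonist flags), then EC20 dopamine, another 180 s to score potentiation.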
D2 ag-2 = HTS Assay for Allosteric Agonists of the Human D2 Dopamine Receptor: Primary Screen for Agonists | D(2) dopamine receptor (Homo sapiens), P14416 | HEK293 T-REx D2 cells, calcium flux agonist mode | activation, % at 2 µM | 340,000 compounds, 0.53% hits;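 active means activation over 3 SD above normal in the single-dose calcium agonist read, cut at about 30% in these data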
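Agonism is scored from calcium flux in a force-coupled, inducible HEK293 cell line expressing D2, read kinetically for 180 s after compound addition against dopamine controls.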
A number is an active result; – = inactive; ? = inconclusive; · = no result shown; ! = a repeat was not active. Compounds with a hit are over-represented: about 2.4% of the library has one in this group of screens.

SMILES	D2 antagonist	D2 PAM-1	D2 ag-1	D2 PAM-2	D2 ag-2
COc1ccc(S(=O)(=O)N2CCCCC2)cc1NC(=O)Cc1ccsc1	30	–	–	–	–
COc1ccc(-n2c(/C=C/c3cccc4ccccc34)nc3ccccc3c2=O)cc1Cl	·	·	·	–	–
CCOC(=O)c1cc(-c2ccccc2C)n(CC2CC(c3cccc([N+](=O)[O-])c3)=NO2)n1 (configuration not stated)	–	–	–	–	–
CN(C)S(=O)(=O)N1CCCN(S(=O)(=O)N(C)C)CC1	–	–	–	42	–
CC1CC(C)CN(C(=O)COC(=O)c2ccc([N+](=O)[O-])o2)C1 (configuration not stated)	31.3	–	–	–	–
Cc1nc2c(C(=O)NCCc3ccc(Cl)cc3)c[nH]n2c(=O)c1Cc1ccccc1F	·	·	·	–	·
OC(COc1ccc(F)cc1Cl)CN1CCC(Cc2ccccc2)CC1 (configuration not stated)	–	–	–	–	–
CC1=C(CCN2CCN(C3CCCC3)C(CCO)C2)C(C)(C)CCC1 (configuration not stated)	–	–	–	–	–
O=C(Nc1ccccc1)NC1CCN(Cc2c(F)cccc2Cl)CC1	–	–	–	–	–
Cc1cc(OCc2nn[nH]n2)c2c(-c3ccccc3)cc(=O)oc2c1	51.1	–	–	–	–
CN(C)c1nc(N)c([N+](=O)[O-])c(NCC2CCCO2)n1 (configuration not stated)	–	–	–	–	–
N/C(CN1CCCC1=O)=N\OC(=O)c1ccc(Cl)cc1	–	–	–	–	–
CCc1ccc(NC(=O)c2ccc3ncsc3c2)cc1	–	·	·	–	–
O=C(NCCCc1nc2ccccc2n1Cc1cccc(Cl)c1)c1ccco1	·	·	·	–	–
COc1ccc(-c2cc(N)n(S(=O)(=O)c3c(F)c(F)c(F)c(F)c3F)n2)cc1OC	35	–	–	–	–
CCC(Oc1ccccc1OC)C(=O)Nc1ccc2c(c1)OCO2 (configuration not stated)	–	–	–	–	–
Cc1ccc(-c2nnc(Nc3ccc(O)cc3)c3ccccc23)cc1S(=O)(=O)N1CCCCC1	·	·	·	–	–
Cc1cc(C)c[n+](-c2nc3ccccc3nc2C(=C=[N-])C#N)c1	34!	–	–	–	–
O=C(Nc1ccc(F)cc1)C1(S(=O)(=O)c2ccc(Cl)cc2)CC1	36.9	–	–	–	–
O=C(NCCc1csc(-c2ccc(Cl)cc2)n1)c1cccs1	·	·	·	–	·
OC(COc1ccccc1)CN1CCN(Cc2ccc3c(c2)OCO3)CC1 (configuration not stated)	36	–	–	–	–
COc1ccc(NC(=O)c2cc(S(=O)(=O)N3CCCC3)c[nH]2)cc1	–	–	–	–	–
O=C(N/N=C/C=C/c1cccc([N+](=O)[O-])c1)c1ccncc1	–	–	–	–	–
COc1ccccc1C1CCN(Cc2cccc([N+](=O)[O-])c2)CC1	110	–	–	–	–
CC(=O)N1CCc2c(sc3nc(SCC(N)=O)n(-c4ccc(F)c(Cl)c4)c(=O)c23)C1	·	·	·	–	–
SMILES	D2 antagonist	D2 PAM-1	D2 ag-1	D2 PAM-2	D2 ag-2
N#Cc1ccc(C(=O)CN2CCN(c3ccccc3)CC2)cc1	–	–	–	–	35
CCC(C)NC(=O)COC(=O)c1cc([N+](=O)[O-])ccc1Sc1nc(C)cs1 (configuration not stated)	–	51.2	–	–	–
Oc1ccc(/C=N/N2CCCCC2)cc1O	·	–	43.5	–	·
COc1cc2c(cc1OC)CN(Cc1ccc(C)cc1)CC2	56.2	–	–	–	–
C=CCc1ccc(OCC(O)CN2CCc3ccccc3C2)c(OC)c1 (configuration not stated)	47	–	–	–	–
CSc1ccccc1NC(=O)Nc1cccc(Cl)c1	36	–	–	–	–
CC(C)c1nnc(NC(=O)CCC(=O)Nc2ccc(F)cc2)s1	–	–	–	–	–
OC(CNCCc1ccc(C(F)(F)F)cc1)COC(c1ccccc1)c1ccccc1 (configuration not stated)	31	–	–	–	–
OCCN1CCN(Cc2ccc3ccccc3c2)CC1	–	–	–	–	–
CCOc1cc2[nH]c(=O)n(CCCCC(=O)N3CCN(c4cccc(Cl)c4)CC3)c(=O)c2cc1OCC	·	·	·	–	·
CCOc1ccc(/C=C(\C#N)C(=O)Nc2sc3c(c2C(=O)OC)C(C(=O)OC)CC3)cc1OC (configuration not stated)	·	·	·	–	–
CCC(Sc1nccn1C)C(=O)Nc1ccc(Cl)cn1 (configuration not stated)	–	–	–	–	–
COc1ccc(C(CC(=O)O)NC(=O)C2CCCCC2)cc1 (configuration not stated)	–	–	–	–	–
CON(C)c1nc(Oc2ccc(=O)[nH]n2)nc(N(C)C)n1	–	–	–	45	–
O=c1c2ccccc2nc(SCc2cc(F)cc3c2OCOC3)n1Cc1ccco1	–	–	–	–	–
COc1ccc(CCNc2nc(SCc3ccc(F)cc3)nc3ccccc23)cc1OC	·	·	·	–	–
CC(=O)c1ccc2c(c1)Nc1ccccc1S2	–	52	?	–	–
O=C(NCC1CCCO1)c1cccc(S(=O)(=O)N2CCCCC2)c1 (configuration not stated)	30.9	–	–	–	–
O=C(NC1CCCC1)c1ccccc1OCc1ccccc1	–	–	–	–	–
COc1ccccc1CNC(=O)C1CCCN(c2nc3ccccc3n3cccc23)C1 (configuration not stated)	·	·	·	–	–
Cc1[nH]c2ccc(C(=O)NCCCN3CCCCCC3)cc2c1C	62	–	–	–	–
CCc1ccc(CN(C)CC(=O)Nc2sccc2C#N)cc1	63.9	–	–	–	–
CCOC(=O)c1cccc(NC(=O)CCn2c(=O)oc3ccccc32)c1	32	–	–	–	–
Cc1ccc(-c2nc(CSCC(=O)N3CCN(c4ccccn4)CC3)c(C)o2)cc1	–	–	–	–	37
CCN1C(=O)[C@H]2[C@@H](c3ccc(C)cc3)N3C(=O)N(c4ccccc4)C(=O)[C@@]3(Cc3ccc(Cl)cc3)[C@H]2C1=O	–	–	–	–	–
CCOc1ccc(/C=N/n2c(C3CCCCC3)n[nH]c2=S)cc1	–	–	–	–	–
Cc1c(CNC2CCCCC2)c(C(=O)O)c(C)n1Cc1ccc(F)cc1	·	·	·	–	–
